Test systems include NCI-H23 lung; NCI-H226 lung; NCI-H322M lung; HOP-62 NSCLC; NCI-H460 lung; HOP-92 NSCLC; NCI-H522 lung; A549/ATCC NSCLC; 786-0 renal; COLO 205 colon; DU-145 prostate; K-562 leukemia; MALME-3M melanoma; MDA-MB-231 breast; RXF 393 renal; SF-268 CNS; SF-295 CNS; SF-539 CNS; UACC-257 melanoma; M14 melanoma.
What all share (assay): NCI-60 one-dose screen, 48 h (100 = growth as untreated, 0 = no growth, -100 = all killed)
What all share (details): 10 µM unless noted

The panel holds about 83,000 compounds, 20% with a hit somewhere; the sample as a whole holds those more often.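 Negative percent growth values reflect cell death: -40 means 40% of the cells present at the start died, and -100 means all died.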 Unmarked numbers belong to inactive results. Activity calls are given as the source filed them. How the source made its calls: active means growth percent below 10; inactive means the rest.

For the compound `C[C@H]1[C@H](C)CC[C@]2(C(=O)O)CC[C@]3(C)C(=CC[C@@H]4[C@@]5(C)C/C(=C/c6ccco6)C(=O)C(C)(C)[C@@H]5CC[C@]43C)[C@H]12`, the growth with NCI-H23 lung was -81.1% [100 µM] (active); in the assay on NCI-H226 lung, -52.3% [100 µM] (active); in the assay on NCI-H322M lung, -73.4% [100 µM] (active); in the assay with HOP-62 NSCLC, -75.7% [100 µM] (active); in the assay with NCI-H460 lung it was -55.6% [100 µM] (active); in the assay with HOP-92 NSCLC, -87.7% [100 µM] (active). The growth in the assay on NCI-H522 lung is -82.7% [100 µM] (active); in the assay on A549/ATCC NSCLC, -52.5% [100 µM] (active); with 786-0 renal, -40.3% [100 µM] (active); in the assay with COLO 205 colon it was -60.9% [100 µM] (active); in the assay with DU-145 prostate, -73.1% [100 µM] (active); in the assay with K-562 leukemia, 7.11% [100 µM] (active). Further, the growth in the assay with MALME-3M melanoma is -86% [100 µM] (active); in the assay on MDA-MB-231 breast, -81.5% [100 µM] (active); in the assay with RXF 393 renal, -84% [100 µM] (active); in the assay on SF-268 CNS it was -58.7% [100 µM] (active); in the assay on SF-295 CNS, -79.4% [100 µM] (active); in the assay with SF-539 CNS it was -80.1% [100 µM] (active). Further, the figures for the growth in the assay on UACC-257 melanoma and in the assay with M14 melanoma were -39.1% [100 µM] (active) and -43.6% [100 µM] (active), respectively.
As to `C#CCC(C(=O)OCC)C(=O)OCC`, the growth is 100% in the assay on NCI-H23 lung; 98.5% in the assay on NCI-H226 lung; 100% in the assay on NCI-H322M lung; 102% in the assay on HOP-62 NSCLC; 109% in the assay with NCI-H460 lung; 108% in the assay with HOP-92 NSCLC. The growth was 99.1% with NCI-H522 lung; 100% in the assay on A549/ATCC NSCLC; 107% in the assay on 786-0 renal; 105% with COLO 205 colon; 101% with DU-145 prostate; 102% in the assay on K-562 leukemia. In addition, the growth is 110% with MALME-3M melanoma; 101% in the assay on MDA-MB-231 breast; 128% in the assay with RXF 393 renal; 104% in the assay with SF-268 CNS; 103% in the assay on SF-295 CNS; 101% in the assay with SF-539 CNS. In addition, the growth in the assay with UACC-257 melanoma was 108%; in the assay on M14 melanoma, 105%.
Regarding `COc1ccc(OC)c([N+](=O)[O-])c1C(=O)CNC(C)=O`, the growth is 105% with NCI-H23 lung; 101% in the assay with NCI-H226 lung; 105% in the assay on NCI-H322M lung; 105% in the assay on HOP-62 NSCLC; 107% with NCI-H460 lung; 89.9% with HOP-92 NSCLC. Moreover, the growth is 95.7% with NCI-H522 lung; 100% in the assay with A549/ATCC NSCLC; 103% in the assay with 786-0 renal; 114% in the assay on COLO 205 colon; 109% in the assay with DU-145 prostate; 103% in the assay with K-562 leukemia. For the same compound, the growth in the assay on MALME-3M melanoma was 112%; in the assay with MDA-MB-231 breast it was 98.4%; with RXF 393 renal, 101%; in the assay on SF-268 CNS, 102%; in the assay with SF-295 CNS it was 95.2%; in the assay on SF-539 CNS it was 101%. Besides, the growth in the assay on UACC-257 melanoma is 105%; in the assay on M14 melanoma, 107%.
For `CC1Cc2c(Cl)ncnc2N(C)c2ccc(Cl)cc21` (stereo not given), the growth with NCI-H23 lung is 13.5%; with NCI-H226 lung, -5.56% (active); in the assay on NCI-H322M lung it was 36.8%; in the assay with HOP-62 NSCLC, 13.6%; in the assay with NCI-H460 lung it was 19.2%; in the assay with HOP-92 NSCLC, 8.05% (active). For the same compound, the growth is -68.3% (active) in the assay with NCI-H522 lung; 17.9% in the assay on A549/ATCC NSCLC; 8.16% (active) in the assay with 786-0 renal; -77.6% (active) with COLO 205 colon; 40.9% with DU-145 prostate; 14.7% in the assay with K-562 leukemia. The growth was 22.6% with MALME-3M melanoma; -39.8% (active) in the assay on MDA-MB-231 breast; 0.883% (active) in the assay with RXF 393 renal; 18.8% in the assay on SF-268 CNS; 20.2% in the assay on SF-295 CNS; 28.1% in the assay with SF-539 CNS. Further, the growth was 4.86% (active) in the assay on UACC-257 melanoma and 11.1% in the assay on M14 melanoma.
For the compound `O=C(Nc1ccccc1)Nc1ccc(C(=O)/C=C/c2ccc(N3CCCC3)cc2)cc1`, the growth in the assay on NCI-H23 lung was 92.3%; in the assay on NCI-H226 lung it was 78%; with NCI-H322M lung, 83.2%; in the assay with HOP-62 NSCLC, 63%; in the assay with NCI-H460 lung it was 78.7%; in the assay with HOP-92 NSCLC, 73.8%. Besides, the growth with NCI-H522 lung was 31.7%; with A549/ATCC NSCLC, 75.5%; with 786-0 renal, 93.9%; in the assay on COLO 205 colon, 66.6%; in the assay on DU-145 prostate, 94.7%; in the assay with K-562 leukemia, 77.2%. In addition, the growth was 79.1% with MALME-3M melanoma; 56.8% in the assay on MDA-MB-231 breast; 58.8% in the assay with RXF 393 renal; 57.6% in the assay on SF-268 CNS; 73.4% in the assay with SF-295 CNS; 78.7% in the assay on SF-539 CNS. The growth with UACC-257 melanoma is 51.4%; in the assay on M14 melanoma, 101%.
With `CCOC(=O)n1cc(C2=C(c3ccc(OC)c(OC)c3)COC2=O)c2ccccc21`, the growth was 39.3% with NCI-H23 lung; 55.5% with NCI-H226 lung; 52% in the assay on NCI-H322M lung; 26.1% in the assay on HOP-62 NSCLC; 8.64% (active) in the assay on NCI-H460 lung; 5.33% (active) with HOP-92 NSCLC. The growth in the assay with NCI-H522 lung was -23.6% (active); in the assay on A549/ATCC NSCLC, 17.8%; in the assay with 786-0 renal, 23.5%; in the assay with COLO 205 colon it was -60.7% (active); with DU-145 prostate, -7.55% (active); with K-562 leukemia it was 9.56% (active). Further, the growth was 45% in the assay on MALME-3M melanoma; 13.5% in the assay with MDA-MB-231 breast; -4.89% (active) with RXF 393 renal; 28.2% with SF-268 CNS; 16.2% with SF-295 CNS; -15% (active) in the assay on SF-539 CNS. Besides, the figures for the growth in the assay with UACC-257 melanoma and with M14 melanoma were 91.2% and 54.6%, respectively.
As to `COc1cc2c(c(OC)c1OC)-c1ccc(NNC(N)=S)c(=O)cc1[C@@H](NC(C)=O)CC2`, the growth with NCI-H23 lung was 5.07% (active); with NCI-H226 lung, 27.9%; with NCI-H322M lung, 64.9%; with HOP-62 NSCLC it was 32.7%; in the assay with NCI-H460 lung, -3.14% (active); in the assay with HOP-92 NSCLC, -6.59% (active). Moreover, the growth was -63.3% (active) with NCI-H522 lung; 15.7% in the assay with A549/ATCC NSCLC; 21.9% in the assay on 786-0 renal; -95.6% (active) in the assay on COLO 205 colon; -14.5% (active) with DU-145 prostate; 10.1% in the assay with K-562 leukemia. Besides, the growth with MALME-3M melanoma is 88.4%; in the assay with MDA-MB-231 breast, 20%; in the assay on RXF 393 renal it was -8.91% (active); with SF-268 CNS, 21.3%; in the assay with SF-295 CNS, 10.6%; in the assay with SF-539 CNS, -18.4% (active). The growth with UACC-257 melanoma was 57.2%; with M14 melanoma, -2.7% (active).
